# Measurements reported in ChEMBL document CHEMBL3988442, “University of Dundee, Small-Polar-MMV Screening Library” (2021).
# The whole screen tested about 48,000 compounds, of which about 13,000 (27%) showed an effect of 50% or more. The list shows a part of the results.
# System: Wolbachia pipientis
# Assay: Anti-Wolbachia Cell-Based Screen
# Type: functional
# Set-up: scale not given: in the data most compounds retested in dose-response had high values
# Conditions: 5 µM
row,SMILES,Percent Effect [%]
1,CCc1nnc2n1CCN(Cc1csc(-c3ncccn3)n1)C2,-18.32
2,Fc1ccc(CN2CCCC(c3cc4ncccc4[nH]3)C2)cc1 (stereo unspecified),39.65
3,CCn1c(=O)nc2n1C(=O)N(c1cccc(Cl)c1)C2,5.675
4,N#Cc1ccc(CS(=O)(=O)NC(=O)c2ccc(C#N)cc2)cc1,0.6106
5,CCc1cc(NC2CCS(=O)(=O)CC2)nc(N2CCCCC2)n1,-3.09
6,Cc1cccc(C2CCCN2S(=O)(=O)N(C)C)n1 (stereo unspecified),98.12
7,CC(C)c1nnc(N2C[C@@H]3CC[C@H](C2)N(Cc2ccccc2)C3)s1,104.2
8,CSCCC(CO)NC(=O)c1sc(-c2ccccc2Cl)nc1C (stereo unspecified),13.6
9,Cc1cnc(NC2CCN(CC(=O)Nc3ccccc3)CC2)nc1C,3.522
10,CC(c1ccccc1)n1c(SCC(=O)O)nnc1-c1ccccc1Cl (stereo unspecified),9.035
11,CCS(=O)(=O)N1CCCC2(CCCN2C(=O)c2cn(C)cn2)C1 (stereo unspecified),0.7731
12,CCN1CC(CN2CCOCC2)Oc2ncccc2C1=O (stereo unspecified),121.1
13,CCCN(CCC)C(=O)c1cc(CN2CCC(O)CC2)on1,-23.18
14,O=C(NCC1=CCCCC1)C(c1cccnc1)N1CCCC1 (stereo unspecified),4.63
15,O=C(O)C(F)(F)F.O=C(c1cnccn1)N1CCN2C[C@H](Oc3cccc(F)c3)C[C@H]2C1,8.036
16,Cc1cc(C(=O)Nc2nnn[nH]2)ccc1I,-9.005
17,c1cnc(N2CCC3(CCCN(CC4CCCCC4)C3)C2)cn1 (stereo unspecified),13.44
18,Cc1ccc(NC(=O)N(C)Cc2cnn(C)c2)cc1OCC(F)F,-4.297
19,O=C(Cn1ccc2ccccc21)Nc1cc(N2CCOCC2)ncn1,-11.42

row,SMILES,Percent Effect [%]
1,CN(C)C(=O)C(C)(C)c1ccc2c(c1)OCCO2,-10.01
2,CCn1ncc(CNC(=O)c2cn(CCC3CCCCN3)nn2)c1C (stereo unspecified),3.216
3,Cc1nnc(CN(Cc2ccc(Cl)c(Cl)c2)C(C)C)o1,6.742
4,CC(C)Sc1ncccc1C(=O)NCc1ccoc1,124.5
5,CNC(=O)C1(C)CN(Cc2cn(C)c3ccc(F)cc23)CCO1 (stereo unspecified),119.3
6,Cn1cnnc1S(=O)(=O)Cc1cc(Cl)c2c(c1)OCCO2,-9.232
7,Cn1c(Cn2ccnc2)nnc1C1CCN(C(=O)c2cccnc2)CC1,92.17
8,Cc1nc(COC[C@H]2CC[C@H]3[C@H](CCN3C(N)=O)O2)cs1,-9.234
9,CCNC(=O)NC[C@H]1COCc2nc3cc(C)ccc3n21,-20.29
10,Cc1ccc(NC2CCN(C(=O)c3cccc4ncccc34)CC2)nn1,0.6647
11,CC1(CCNC(=O)NCc2ccsc2)OCCO1,-10.92
12,Cn1cc(C2=NOC(C(=O)NC3(c4ccccc4F)CCCC3)C2)cn1 (stereo unspecified),111.1
13,CCOc1cccc(COC(=O)c2cscn2)n1,-4.907
14,COc1nc2c(cc1C(=O)N(C)Cc1noc3c1CCCC3)CCC2,-4.32
15,COc1cccc(C(C(=O)O)N2CCCN(C3CCCC3)CC2)c1OC (stereo unspecified),17.91
16,Cc1ncsc1CN1CC[C@H]2OCC[C@@]2(C(=O)N2CCCC2)C1,-2.591
17,Cc1cnn(C2CCCN(C(=O)c3ccc4c(c3)CCC4)C2)c1 (stereo unspecified),100.4
18,Cc1ccc(-c2ncc(CNc3cnccc3CO)s2)cc1,-6.325
19,CC(C(=O)NCc1ccc(N2CCNC(=O)C2)cc1)n1cncn1 (stereo unspecified),-3.383

row,SMILES,Percent Effect [%]
1,Cc1cc(CNCC2(O)CCCN(CCCc3ccccc3)C2=O)n[nH]1 (stereo unspecified),11
2,c1cncc(OCCCNC2COc3ccccc3C2)c1 (stereo unspecified),107.3
3,N#Cc1ccnc(N2CCC(NCCN3CCCC3)CC2)c1,4.204
4,Cc1cc(CN2C[C@H]3CCC[C@@]3(COCC(=O)N3CCCC3)C2)no1,-8.943
5,CSCCNC(=O)c1coc(COc2ccc3sc(C)nc3c2)n1,-17.64
6,COC(CNC(=O)c1cc(C)on1)c1ccccc1C (stereo unspecified),2.502
7,CCCNC(=O)C(C)n1cc(Br)cn1 (stereo unspecified),-2.063
8,Cc1csc(N2CCCN(C(=O)C(C(C)C)n3cncn3)CC2)n1 (stereo unspecified),-4.935
9,CNC(=O)CCCNc1cc(C)nc2cc(C)nn12,1.816
10,CCC(=O)Nc1ccc(F)cc1OC,-5.571
11,CN1CCN(C)c2cc(NC(=O)c3cc[nH]n3)ccc2C1,95.27
12,CCCSCC(=O)N1CCC2(CC1)CC(c1ccccc1)CN(C)C2 (stereo unspecified),-4.07
13,CN(C)C(=O)c1nc2c(s1)CCN(C(=O)c1ccc(Cl)cc1)CC2,-17.04
14,CCS(=O)(=O)NCC1Cn2nnc(-c3cccc(C)c3)c2CO1 (stereo unspecified),-10.41
15,CN(Cc1cccc(OCCO)c1)Cc1cccc2ncccc12,95.97
16,COCCOCC(=O)Nc1ccccc1F,116.5
17,O=C(CC(F)(F)F)Nc1cc(F)ccc1OCC1CCCO1 (stereo unspecified),91.81
18,Cc1cnc(N2CCCn3c(nnc3Cn3cccn3)C2)nc1,-6.744
